# Test results: the supplement of paper PMC10338343
# ± gives the standard deviation.
# Test system: MILI (PIWIL2) piRISC loaded with piRNA #1 (26 nt)
# Experiment: pre-steady-state target cleavage rate (min^-1); guide: piRNA #1 5'p-UGAGGUAGUAGGUUGUAUAGUAUCCA; MIWI and MILI are mouse PIWI proteins and EfPiwi is from a freshwater sponge; tags in brackets are library labels; higher = faster piRNA-guided slicing of the target
# Conditions: auxiliary factor: 500 nM mouse GTSF1
# Method in brief: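 Cleave-'n-Seq: 1 nM active affinity-purified piRISC with one synthetic guide and 0.1 nM transcribed, DNA-blocked target RNA library were mixed, with or without 500 nM GTSF1 partner protein, in HEPES–potassium acetate buffer at 33 °C for 0–8 or 0–960 min. Uncleaved targets were sequenced and normalised to depth and to weakly complementary targets, three trials were pooled, and k3 was capped at 0.0001 min^-1. The pre-steady-state cleavage rate was fitted […].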
row,Sequence,pre-steady-state target cleavage rate
1,GGAGACCUAUGAUAUGUUCCUACUAACUCA,< 0.0001
2,GGAGACCUAUGAAUACUACCUACUACCUCA,0.0049 ± 0.0017
3,GGAGACCUAUGUAUACAACCUACUACCACA,0.0991 ± 0.01
4,GGAGACCUUACUAUACAUCCUACUUCCUCA,0.183 ± 0.031
5,GGAGACCUAUGAUUACUACCUACAACCUCA,0.00398 ± 0.0024
6,GGAGACCUAUGAUUACAACCUACUACCUAA,0.00444 ± 0.003
7,GGAGACCUAUCUGUACAACCUACUACCUCA,0.0491 ± 0.0092
8,GGAGACCUAACUAAACAACCUACUACGUCA,0.0404 ± 0.019
9,GGAGACCAUACUAUACAACCUACUACCAGA,0.169 ± 0.027
10,GGAGACCUAACAUUACAACCUACUACCUCA,0.0283 ± 0.0089
11,GGAGACCUAUGUAUACAACCUACUUCCUCA,0.0381 ± 0.0071
12,GGAGACCUAUCUAUACAACCUAGCUACCUCA,0.0218 ± 0.0062
13,GGAGACCAUAGUAUACAACCUACAACCUCA,0.129 ± 0.017
14,GGAGAGGAUACUAUACAACGUACUAGCUCA,0.00413 ± 0.0037
15,GGAGACCUAUCUAUACAUCCUACAACCUCA,0.165 ± 0.014
16,GGAGACCAUACUAUACAACCUACUAGCCUCA,0.176 ± 0.024
17,GGAGACCUAUCUUUACAACCUUCUACCUCA,0.00489 ± 0.0025
18,GGAGACCAUACUAUACAACCUUCAACCUCA,0.0066 ± 0.0029
19,GGAGACCUAUCUAUUCAACCUACUAGCUCA,0.0826 ± 0.014
20,GGAGACCUAUCUAUACAAGGUACUACCUCA,0.0563 ± 0.0083

row,Sequence,pre-steady-state target cleavage rate
1,GGAGACCUUACUAUACAAGCUACUUCCUCA,0.149 ± 0.021
2,GGAGUGGAUACUAUAGAACCUAGUACCUCA,0.00269 ± 0.0022
3,GGAGACCUAUGAUAUGUUGGUACUACGAGA,< 0.0001
4,GGAGACCAUACUAUACUACCUACUAGCUCA,0.0939 ± 0.017
5,GGAGACCUAUGAUAUCAACCUACUUACCUCA,0.00342 ± 0.0024
6,GGAGACCAUACUAAACAACCUAGUACCUCA,0.0362 ± 0.0083
7,GGAGACCUAUGAUAAGCAACCUACUACCUCA,0.00516 ± 0.0031
8,GGAGAGGAUACUAUAGUUCCUACUACCUCA,0.18 ± 0.015
9,GGAGACGAUACAUAACAACCUACUACCUCA,0.114 ± 0.013
10,GGAGACCUAACUUUACUACCUACUACCUCA,0.0581 ± 0.013
11,GGAGACCUAUGAUAUCAACCUAUCUACCUCA,0.00534 ± 0.002
12,GGAGAGGAUUCUAUACUACCUACUACCUCA,0.161 ± 0.0097
13,GGAGACCAUACUAUACAACCUACAAGCUCA,0.0598 ± 0.015
14,GGAGACCAUACUUUACAACCUACAACCUCA,0.14 ± 0.018
15,GGAGACCUUACUAUACAACCUACUAGCUGA,0.00949 ± 0.0037
16,GGAGACCUUACUUUACAACCUAGUACCUCA,0.047 ± 0.011
17,GGAGUGGAUACUUAACAACCUACUACCUCA,0.157 ± 0.0088
18,GGAGACCAUACUAUACAACGAUCUACCUCA,< 0.0001
19,GGAGACCUAAGUAUACAACCUAGUACCUCA,0.0133 ± 0.0034
20,GGAGACCUAUCUAUCAACCUACUACCUCA,0.0205 ± 0.0047
